CHX counter – Cycloheximide Counterscreen for Small Molecule Inhibitors of Shiga Toxin. AID 2314, 2010. cell reporter, cycloheximide protein synthesis inhibition counterscreen. max response, %. 300,000 tested, 12% active; in the data active means max response mostly above about 13%, no sharp cut-off; inactive means mostly below about 14%; further: read at 38.3 µM for the half of the compounds with a filed dose; 0% is about no effect
NS1 inh – qHTS Assay for Inhibitors of Influenza NS1 Protein Function. Potency, µM (series often up to 46.1 µM), without a hit: top-dose activity, positive = more growth. 270,000 tested, 0.4% active; further: potency means the concentration at half of the fitted maximal effect; actives are rising curves; nearly all actives have a fitted effect of over 50% in size
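Growth recovery, yeast-based: influenza A NS1 expressed in S. cerevisiae causes slow growth, and suppressors are detected by OD600. The parent strain without NS1 is used as positive control.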
Pf growth 96h – Primary qHTS for delayed death inhibitors of the malarial parasite plastid, 96 hour incubation. P. falciparum luciferase reporter growth, 96 h. Potency, µM (highest dose often 28.7 µM), without a hit: at the top dose activity change, negative = inhibition, hits mostly inhibitors. 320,000 tested, 6.9% active. AID 504834, 2011; active means well fitted inhibition curve with a large enough effect; inconclusive means small, poorly fitted or top-dose-only effect, or another doubt; inactive means no such curve, though single readings can be large or run the other way; further: potency means the concentration at half of the fitted maximal effect; on the % scale 0 is the no-effect control and ±100 the full control effect
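Two-generation exposure (96 h) targets delayed-death phenotype. Reporter parasites carrying integrated firefly luciferase, in red cells at 2% hematocrit and 0.05% parasitemia final, kept at 37 C, 5% CO2; luminescence loss indicates inhibition.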
Pf growth 48h – Primary qHTS for delayed death inhibitors of the malarial parasite plastid, 48 hour incubation | Potency, µM (top dose mostly 28.7 µM), without a hit: top-dose activity change, negative = inhibition, hits mostly inhibitors | P. falciparum luciferase growth in erythrocytes, 48 h | 310,000 tested, 5.9% active; active means well fitted inhibition curve with a large enough effect; inconclusive means small, poorly fitted or top-dose-only effect, or another doubt; inactive means no such curve, though single readings can be large or run the other way; further: potency means the concentration at half of the fitted maximal effect; on the % scale 0 is the no-effect control and ±100 the full control effect
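Firefly luciferase activity from engineered P. falciparum reports growth; inhibitors lower the luminescent signal. Cultures contained 2% hematocrit erythrocytes at 0.1% final parasitemia.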
SARS PLP yeast – qHTS of Yeast-based Assay for SARS-CoV PLP | S. cerevisiae expressing SARS-CoV PLpro, growth rescue | Potency, µM (doses to about 32.9 µM), for the others: top-dose activity, positive = growth rescue, actives largely listed as activators | 330,000 tested, 0.19% active | AID 485353, 2010; further: potency means the concentration at half of the fitted maximal effect; 0% is about no effect; nearly all actives have a fitted effect of over 55% in size
Shiga toxin inh – A qHTS for Small Molecule Inhibitors of Shiga Toxin; Vero cells, Shiga toxin protein synthesis inhibition reporter; inhibition, % at 38.7 µM; 290,000 tested, 9.2% active; in the data active means inhibition mostly above about 28%, no sharp cut-off; inactive means mostly below about 43%; further: 0% is about no effect
Active calls of the source: *; ? = inconclusive; / = no result given; + = active, no number; [ ] = dose if it differs, or a comment. Hits are enriched below; roughly 21% of the tested compounds scored in any of these assays. Unless noted, the call rests on the fitted dose curve.

SMILES | CHX counter | NS1 inh | Pf growth 96h | Pf growth 48h | SARS PLP yeast | Shiga toxin inh
O=C(CCc1nnc(-c2ccsc2)o1)NCc1ccccc1OC(F)(F)F | 10* | 9% | ? | 14% | 0% | 9
C(=C\c1ccncc1)/c1ccncc1 | -2 | -2% | -12% | -7% | -1% | -1
CCOC(=O)C1(CCOC)CCN(C(C)CCc2ccc(OC)cc2)CC1 (stereo not given) | -4 | 2% | ? | 9% | 0% | -1
CCCCn1c(N)c(N(Cc2ccccc2OC)C(=O)COc2ccc(F)cc2Cl)c(=O)[nH]c1=O | -1 | -4% | ? | -6% | -3% | 2
O=C(Nc1ccc(F)cc1F)c1cncc(Br)c1 | 8 | -2% | 34% | 24% | 0% | -2
Cc1cc(C)n(-c2ccc(C(=O)Nc3cc(S(=O)(=O)N(C)C)ccc3Cl)cc2)n1 | -5 | 3% | -18% | ? | 8% | -14
COc1ccccc1CNC(=O)c1cc(-c2ccccc2)nn1Cc1cc(C)no1 | / | / | ? | ? | 4% | /
CC(C)C(NC(=O)Nc1ccccc1)C(=O)Nc1cccc(S(=O)(=O)N(C)C)c1 (stereo not given) | -2 | 13% | -11% | ? | / | -3
COc1ccccc1NC(=O)COC(=O)CCc1ccc(S(=O)(=O)N2CCOCC2)cc1 | / | / | -9% | ? | 2% | /
O=C(O)c1ccc(CSc2nc3ccccc3o2)cc1 | -3 | -69% | ? | 31% | -8% | 26
COc1cccc(CNc2cccc3cccnc23)c1O | 16* | -51% | ? | 184% | -23% | +
Cc1ccc(C(=O)NCCN2CCOCC2)c(Cl)c1 | 13* | 7% | 39% | 42% | -2% | 28*
CCOC(=O)C[n+]1ccc2c([nH]c3ccccc32)c1C | -3 | 8% | 10µM* | -21% | 1% | /
CC1CCCCC1NC(=O)c1ccc(CNc2c(N3CCCC3)c(=O)c2=O)cc1 (stereo not given) | -3 | -7% | 8.3µM* | -1% | -3% | 12
CC(C)C(=O)N1CCC2(CC1)Oc1ccc(Cl)cc1C(=O)C21CC(c2ccc(Cl)cc2)=NO1 (stereo not given) | -3 | -1% | ? | ? | 2% | -6
COC(=O)C1CCN(c2ccc(Cl)nn2)CC1 | 14 | 2% | ? | 1.5µM* | 0% | 26
O=C1NCC(c2ccccc2)C1C(=O)N/N=C\c1ccc(-c2ccc(Cl)c(Cl)c2)o1 (stereo not given) | -7 | 28% | -98% | / | -20% | -22
Cc1ccccc1/C=N/Nc1nc2ccccc2[nH]1 | 49* | / | -35% | ? | -10% | 76*
Cc1ccc(-c2nn(-c3ccccc3)cc2NC(=O)CCl)cc1 | 41* | / | ? | ? | -3% | 59
CC(C(=O)NCCC1=CCCCC1)c1ccc([N+](=O)[O-])cc1 (stereo not given) | -1 | -10% | 3% | -9% | -2% | -3
CCOC(=O)c1cccc(NC(=O)c2ccccc2C)c1 | 18 | / | 92% | 3% | -1% | 6
O=C(c1ccoc1)N1CCC(CO)(CCc2ccccc2)CC1 | 9 | -4% | 12µM* | 6% | -1% | 9
NS(=O)(=O)c1cc(C(=O)N2CCNC(=O)C2)ccc1Cl | 9 | 7% | -3% | 4% | 1% | -9
O=C(O)C(Cc1ccccc1)N1C(=O)c2cccc3cccc(c23)C1=O (stereo not given) | 1 | 4% | ? | 8% | 0% | -3
CNC(=S)N(Cc1ccco1)Cc1cc2cc(OC)ccc2[nH]c1=O | -4 | 4% | 293% | 2.6µM* | 0% | -3
SMILES | CHX counter | NS1 inh | Pf growth 96h | Pf growth 48h | SARS PLP yeast | Shiga toxin inh
CCCCN=Cc1sc2ccc(OCC)cc2c1O | 69* | -6% | ? | 50% | -13% | 67*
COc1ccc(CNc2ncnc3c2[nH]c2ccccc23)cc1 | 0 | -45% | 1.7µM* | 2.3µM* | -4% | 0
Cc1ccc(OCC(=O)NC2CCCC2)c(C)c1 | 36* | -16% | 0.93µM* | 36% | -1% | 42
CCOc1ccccc1C1NC(=O)c2ccccc2O1 (stereo not given) | -2 | -7% | 200% | ? | -4% | -6
Cc1ccc(Nc2ccc([N+](=O)[O-])nc2[N+](=O)[O-])cc1 | 22* | 15% | ? | ? | -6% | -2
O=C(COc1ccccc1)Nc1nnc(COc2ccccc2)s1 | 1 | -2% | ? | 6% | -2% | -10
O=C(Nc1ccccc1N1CCOCC1)c1ccc([N+](=O)[O-])s1 | / | / | / | / | -5% | /
CCn1cc(Cl)c(C(=O)Nc2cccc(C(F)(F)F)c2)n1 | 32* | / | 2.6µM* | 174% | 1% | 58*
CCCCNC(=O)c1cc2cccc([N+](=O)[O-])c2[nH]1 | 22* | -4% | ? | 2.6µM* | -4% | 12
O=c1[nH]c(SCCN2CCOCC2)nc(O)c1-c1ccccc1 | -3 | 1% | 41% | 38% | 1% | -3
COc1ccc(-c2cc(-c3nnc(COC(=O)c4ccc(O)cc4)o3)c3ccccc3n2)cc1OC | -2 | 8% | ? | 9.3µM* | 0% | -4
CCOc1ccccc1/C=N/Nc1nc(C)cc(=O)[nH]1 | -1 | 1% | -7% | 4% | 0% | -5
CC1CN(C(=O)CCC(=O)NCc2ccccn2)c2ccccc2O1 (stereo not given) | -1 | 9% | ? | 36% | 2% | 2
O=C(COc1ccc(Cl)cc1)N(Cc1ccccc1)c1ccccn1 | 15 | -12% | ? | 3% | 1% | 6
CCCCCCOC(=O)C(C#N)c1nc2ccccc2nc1N1CCN(CC)CC1 (stereo not given) | -4 | -46% | ? | ? | 2% | 2
O=C(N/N=C/c1ccc([N+](=O)[O-])cc1)c1cccc(N2CCCC2=O)c1 | 12 | -2% | -16% | -13% | -4% | -12
COc1ccc(C(=O)NCC(=O)c2ccccc2)cc1 | 36* | -11% | 17% | 279% | 2% | /
CCOc1cc(OCC)cc(C(=O)Nc2cccc(C(C)=O)c2)c1 | 2 | -3% | ? | 53% | 1% | 14
S=c1[nH]nc(-c2ccccc2)n1Cc1ccccc1 | -1 | 9% | 0.41µM* | 16% | ? | -16
O=C(c1ccc2nc(Cc3cccc(Cl)c3)oc2c1)N1CCOCC1 | 59* | -12% | -1% | 13% | -3% | 69*
N#C/C(=C\c1ccc(OCc2ccc(C(=O)O)cc2)cc1)C(=O)N1CCOCC1 | 99* | 14% | 215% | 212% | -6% | 179*
N/C(=N\OC(=O)COc1ccc2ccccc2c1)c1ccncc1 | 31* | -2% | -8% | 42% | -4% | 34*
Cc1cc(OCC(=O)N2CCN(c3ccccc3)CC2)c2c(C)c(C)c(=O)oc2c1 | 14 | -11% | 32% | 25% | -4% | -4
O=C(NCC(=O)N1CCN(c2ncccn2)CC1)c1cccs1 | 33* | 1% | 88% | / | 0% | 46

Bioassay records from PubChem BioAssay.
